Unmarked numbers belong to inactive results. Activity calls are given as the source filed them. Calls come from the whole dose curve; as a rule, active = well fitted curve in the direction sought with a large enough effect; inconclusive = small, poorly fitted or top-dose-only effect, or another doubt; inactive = no such curve, though single readings can be large or run the other way.
What follows are compounds tested against Alpha-galactosidase (Coffea arabica) (UniProt Q42656) (assay: Counterscreen for Glucocerebrosidase Inhibitors: qHTS Assay for Coffee Bean alpha-Galactosidase at pH 4.5 (AID 957;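 note: plate controls were enzyme alone for no effect and no enzyme for full effect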)). Settings: purified coffee bean alpha-galactosidase, fluorogenic substrate; series mostly up to 76.9 µM; activity change, negative = inhibition: at the top concentration.
Chain of Alpha-galactosidase (Coffea arabica) (Q42656 whole entry, looked up): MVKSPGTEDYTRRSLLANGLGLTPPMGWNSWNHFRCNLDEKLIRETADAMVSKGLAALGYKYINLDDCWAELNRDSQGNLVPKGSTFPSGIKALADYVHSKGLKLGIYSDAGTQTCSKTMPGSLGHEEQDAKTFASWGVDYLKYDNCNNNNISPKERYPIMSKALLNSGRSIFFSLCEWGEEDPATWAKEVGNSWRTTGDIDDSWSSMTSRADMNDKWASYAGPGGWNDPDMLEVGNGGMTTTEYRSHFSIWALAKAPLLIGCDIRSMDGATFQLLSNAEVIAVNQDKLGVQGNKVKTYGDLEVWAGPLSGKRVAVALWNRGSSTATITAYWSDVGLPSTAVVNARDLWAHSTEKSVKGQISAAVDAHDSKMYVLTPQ
Text: NIH Chemical Genomics Center [NCGC]
NIH Molecular Libraries Screening Centers Network [MLSCN]
PI Name: Zheng, Wei [NIH]
Alpha-galactosidase is a homodimeric glycoprotein that hydrolyzes the terminal alpha-galactosyl moieties from glycolipids and glycoproteins. Deficiency of this enzyme results in Fabry Disease with progressive accumulation of globotriaosylceramide and other glycosphingolipids in vascular endothelial cells that causes renal failure, myocardial infarction and stroke, and premature death in patients. It has reported that the improper folding and trafficking of alpha-galactosidase resulted from the genetic mutations may account for a significant numbers of Fabry patients. […] We optimized this coffee bean alpha-galactosidase assay in 1536-well plate format as a counter-screen assay for identifying the selective small molecule inhibitors of other lysosomal enzymes.
NCGC Assay Protocol Summary:
This is a fluorogenic enzyme assay with 4-Methylumbelliferyl alpha-D-galactopyranoside as the substrate and green coffee bean […] (from Sigma-Aldrich) as the enzyme preparation. Upon the hydrolysis of this fluorogenic substrate, the resulting product, […]. 4-Methyllumbelliferone, can be excited at 365 nm and emits at 440 nm which can be detected by a standard fluorescence plate reader. Data were normalized to the controls for basal activity (without enzyme) and 100% activity (with enzyme). In the AC50 values were determined from concentration-response data modeled with the standard Hill equation.
Assay buffer: 50 mM citric acid, 0.005% Tween-20, pH 4.5. (pH 5.9 is an optimal condition for this enzyme assay. This assay in pH 4.5 is used for comparison the inhibitor activities with the human alpha-galactosidase assay)
1536-well assay protocol for the coffee bean alpha-galactosidase:
(1) Add 2 ul/well of enzyme (2 nM final)
(2) Add 23 nL compounds in DMSO solution. The final titration was 0.7 nM to 77 uM.
(3) Add 1 ul of substrate (80 uM final)
(4) Incubate at room temperature for 20 min.
(5) Add 2 ul stop solution (1M NaOH and 1M Glycine mixture, pH 10)
(6) Detect the assay plate in a ViewLux plate reader (PerkinElmer) with Ex=365 nm and Em=440nm.
Keywords: Alpha-galactosidase, Fabry Disease, pharmacological chaperone, chaperone therapy, high throughput screening, alpha-galactosidase inhibitor, MLSMR, MLSCN, NIH Roadmap, qHTS and NCGC
For `CC[C@H]1C(=O)OC[C@H]1Cc1cncn1C`, the outcome was “inactive”. In the case of `CNC(=O)Oc1ccc2c(c1)[C@@]1(C)CCN(C)[C@@H]1N2C`, the “activity change, negative = inhibition” value is reported as -2.36%. For `CCc1c(C(=O)OC)ncc2[nH]c3cc(OC)c(OC)cc3c12`, the “activity change, negative = inhibition” value was -2.32%. With `O=C(OC1CCN(CCCl)CC1)C(c1ccccc1)c1ccccc1` the “activity change, negative = inhibition” value was 0.8%. `NC(N)=NN=Cc1c(Cl)cccc1Cl` was tested, and the “activity change, negative = inhibition” value was 0.233%. With `N#C/C(=C\c1ccc(O)c(O)c1)C(N)=S` the “activity change, negative = inhibition” value was -2.36%. With `C[C@]12CC[C@H](O)C[C@@H]1CC[C@H]1[C@H]2CC[C@]2(C)C(=O)CC[C@@H]12` the “activity change, negative = inhibition” value was -0.279%. For `C[C@@](Cc1ccc(O)c(O)c1)(NN)C(=O)O`, the “activity change, negative = inhibition” value was -0.892%. `CN(CCOc1ccc(C[C@H](Nc2ccccc2C(=O)c2ccccc2)C(=O)O)cc1)c1ccccn1` was tested, and the “activity change, negative = inhibition” value was -5.2%. In the case of `COc1cc([C@H]2c3cc4c(cc3[C@@H](O)[C@@H]3COC(=O)[C@H]23)OCO4)cc(OC)c1OC`, the “activity change, negative = inhibition” value is reported as -2.49%. With `CC(C)C[C@H]1C(=O)N2CCC[C@@H]2[C@]2(O)O[C@](NC(=O)[C@H]3C=C4c5cccc6[nH]c(Br)c(c56)C[C@H]4N(C)C3)(C(C)C)C(=O)N12` the “activity change, negative = inhibition” value was -6.78%. In the case of `C[C@H](NC(C)(C)C)C(=O)c1cccc(Cl)c1`, the “activity change, negative = inhibition” value is reported as -1.7%. In the case of `COc1ccc(OC)c([C@H](O)[C@H](C)N)c1`, the “activity change, negative = inhibition” value is reported as 3.33%. `COc1cc(OC)c(/C=C2/C(=O)Nc3ccccc32)c(OC)c1` was tested, and the “activity change, negative = inhibition” value was 2.54%. `CCCCCCC(C)(C)c1ccc([C@@H]2C[C@H](O)CC[C@@H]2CCCO)c(O)c1` was tested, and the “activity change, negative = inhibition” value was -4.86%. With `CCCCN1C2CCC1CC(OC(c1ccc(F)cc1)c1ccc(F)cc1)C2` (stereo not drawn) the “activity change, negative = inhibition” value was -2.96%. For `C#CCN(C)[C@@H](C)Cc1ccccc1`, the “activity change, negative = inhibition” value was -2.02%. `COc1cc(C=C(C#N)C#N)cc(O)c1O` was tested, and the “activity change, negative = inhibition” value was -2.15%. `COc1ccc2c(c1OC)C(=O)O[C@H]2[C@H]1c2cc3c(cc2CCN1C)OCO3` was tested, and the “activity change, negative = inhibition” value was 2.3%. In the case of `NCC#Cc1ccccc1`, the “activity change, negative = inhibition” value is reported as 0.507%. With `C[C@H]1OC[C@@H](C[N+](C)(C)C)O1` the “activity change, negative = inhibition” value was -3.24%. `CC(C)N(CC[C@@](C(N)=O)(c1ccccc1)c1ccccn1)C(C)C` was tested, and the outcome was “inactive”. `CN1CC[C@]2(C)c3cc(O)ccc3N(C)[C@@H]12` was tested, and the “activity change, negative = inhibition” value was -4.03%. With `CC(C)=CCC/C(C)=C/CC/C(C)=C/CSc1ccccc1C(=O)O` the “activity change, negative = inhibition” value was -0.103%. With `NC[C@H](O)c1ccc(O)cc1` the “activity change, negative = inhibition” value was -3.35%. For `S=C(S)N1CCCC1`, the “activity change, negative = inhibition” value was -0.886%. In the case of `Cc1cc(N)c2ccccc2[n+]1CCCCCCCCCC[n+]1c(C)cc(N)c2ccccc21`, the “activity change, negative = inhibition” value is reported as -0.985%. In the case of `CC[C@@]1(c2ccc(N)cc2)CCC(=O)NC1=O`, the “activity change, negative = inhibition” value is reported as 0.403%. With `CS(=N)(=O)CC[C@@H](N)C(=O)O` (stereo partly drawn) the “activity change, negative = inhibition” value was 2.62%. In the case of `CCCN(CCC)C(=O)Cc1c(-c2ccc(Cl)cc2)nc2c(Cl)cc(Cl)cn12`, the “activity change, negative = inhibition” value is reported as 0.275%. With `NNCc1cccc(O)c1` the “activity change, negative = inhibition” value was 0.104%. For `C[N+]1(C)[C@@H]2CC[C@H]1CC(OC(=O)[C@@H](CO)c1ccccc1)C2` (stereo partly drawn), the outcome was “inactive”. With `CC[N+](C)(C)Cc1ccccc1Br` the “activity change, negative = inhibition” value was -3.37%.
